# Values without a mark were called inactive. Records with an inconclusive call do not appear. Entries that show only a call come without a potency. Active and inactive are the calls of the source. Unless noted, calls follow the shape of the dose curve; as a rule, active = well fitted curve in the direction sought with a large enough effect; inconclusive = small, poorly fitted or top-dose-only effect, or another doubt; inactive = no such curve, though single readings can be large; an effect the other way counts as inactive or inconclusive.
# Key:
# [1] = molecular target: Muscarinic acetylcholine receptor M1 (Rattus norvegicus) (UniProt P08482); experiment: qHTS Assay for Antagonists of Acetylcholine Muscarinic M1 Receptor: Kinetic Measurement of Intracellular Calcium Response (AID 943); also: nearly all actives have a fitted effect of over 75% in size; also: potency is read from the fitted curve at half-maximal effect
# Chain of Muscarinic acetylcholine receptor M1 (Rattus norvegicus) (P08482 whole entry, looked up): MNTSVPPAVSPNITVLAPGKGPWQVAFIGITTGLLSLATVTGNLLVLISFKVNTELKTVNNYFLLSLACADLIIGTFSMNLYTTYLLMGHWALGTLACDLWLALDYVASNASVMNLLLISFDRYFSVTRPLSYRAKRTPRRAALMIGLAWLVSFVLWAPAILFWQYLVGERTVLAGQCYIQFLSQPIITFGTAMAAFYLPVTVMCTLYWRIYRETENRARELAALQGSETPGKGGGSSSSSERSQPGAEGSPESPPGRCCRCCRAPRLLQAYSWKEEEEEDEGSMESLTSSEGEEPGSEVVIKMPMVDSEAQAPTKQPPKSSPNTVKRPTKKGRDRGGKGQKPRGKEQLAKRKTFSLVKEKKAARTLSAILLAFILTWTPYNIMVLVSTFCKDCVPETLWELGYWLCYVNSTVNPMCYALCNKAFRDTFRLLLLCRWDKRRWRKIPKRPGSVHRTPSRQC
# How it was run: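 CHO cells expressing rat M1 receptor, Fluo-4 loaded, preincubated 10 min with compound, then stimulated with EC80 carbachol (100 nM final). Kinetic calcium fluorescence over 4 min; response taken as peak over basal signal.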
# [2] = molecular target: Pyruvate kinase (Leishmania mexicana) (UniProt Q27686); experiment: qHTS Validation Assay for Inhibitors of Leishmania Mexicana Pyruvate Kinase (AID 945)
# Chain of Pyruvate kinase (Leishmania mexicana) (Q27686 2-499 E452W): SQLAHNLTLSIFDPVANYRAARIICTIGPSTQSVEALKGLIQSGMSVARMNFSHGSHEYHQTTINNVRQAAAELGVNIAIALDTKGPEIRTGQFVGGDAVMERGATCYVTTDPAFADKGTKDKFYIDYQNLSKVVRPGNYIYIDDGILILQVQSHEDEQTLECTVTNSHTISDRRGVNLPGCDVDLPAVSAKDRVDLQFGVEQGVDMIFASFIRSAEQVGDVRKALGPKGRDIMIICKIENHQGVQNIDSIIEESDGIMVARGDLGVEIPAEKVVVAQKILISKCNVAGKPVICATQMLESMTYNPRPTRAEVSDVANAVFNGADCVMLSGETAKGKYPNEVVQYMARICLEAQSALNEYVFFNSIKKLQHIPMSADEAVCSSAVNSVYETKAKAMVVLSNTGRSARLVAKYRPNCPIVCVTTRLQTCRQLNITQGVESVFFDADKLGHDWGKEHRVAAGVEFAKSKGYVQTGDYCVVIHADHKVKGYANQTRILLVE
# How it was run: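 Eight-point qHTS titrations in triplicate, data normalized to DMSO neutral control. Reaction: 0.2 nM LmPYK E451W mutant, 0.5 mM PEP, 0.1 mM ADP, 7 mM MgCl2, pH 7.2, one hour at room temperature; luminescent ATP detection.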
# [3] = molecular target: Pyruvate kinase PKM (Homo sapiens) (UniProt P14618); experiment: qHTS Assay for Activators of Human Muscle Pyruvate Kinase (AID 954; active = well fitted curve in the direction sought with a large enough effect, not every such curve was filed as active)
# Chain of Pyruvate kinase PKM (Homo sapiens) (P14618 whole entry, looked up): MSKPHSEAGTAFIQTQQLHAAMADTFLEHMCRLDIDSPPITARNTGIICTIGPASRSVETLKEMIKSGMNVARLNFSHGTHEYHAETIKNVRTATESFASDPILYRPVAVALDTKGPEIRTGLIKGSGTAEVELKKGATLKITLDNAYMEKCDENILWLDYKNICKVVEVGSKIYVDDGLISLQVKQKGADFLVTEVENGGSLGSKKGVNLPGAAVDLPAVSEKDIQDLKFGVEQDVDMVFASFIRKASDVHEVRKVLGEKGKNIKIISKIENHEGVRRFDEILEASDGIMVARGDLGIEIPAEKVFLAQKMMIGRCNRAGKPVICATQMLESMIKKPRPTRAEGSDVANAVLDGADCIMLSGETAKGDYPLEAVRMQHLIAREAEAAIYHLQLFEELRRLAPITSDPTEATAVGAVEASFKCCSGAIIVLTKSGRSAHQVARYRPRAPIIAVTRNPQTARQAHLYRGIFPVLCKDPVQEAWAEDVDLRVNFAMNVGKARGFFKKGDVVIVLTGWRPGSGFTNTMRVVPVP
# How it was run: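 Purified human PKM2 (0.1 nM) with 0.5 mM PEP (Km) and 0.1 mM ADP in 50 mM imidazole pH 7.2, KCl, MgCl2, 1 h at room temperature; ATP formed read by coupled luciferase luminescence. Normalized to no-enzyme/110 uM thiadiazolimine inhibition; 0.3 nM enzyme column for activation.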
# [4] = Confirmation and Secondary Assay for Modulators of Hemoglobin Beta Chain Splicing at IVS2 705 locus (AID 930);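 also: HeLa cells stably expressing the EGFP-705 splicing reporter; GFP fluorescence per well restored by corrected splicing of the IVS2-705 intron in EGFP; series mostly up to about 46 µM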
# How it was run: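 HeLa cells stably carrying EGFP interrupted by mutant beta-globin intron 2 (IVS2-705) treated 2 days at 37C with compound; 500 nM antisense PNA as control. Correct splicing read as total peak GFP intensity per well by laser-scanning cytometry.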
# [5] = molecular target: Muscarinic acetylcholine receptor M1 (Rattus norvegicus) (UniProt P08482); experiment: qHTS Assay for Antagonists of Acetylcholine Muscarinic M1 Receptor: Measurement of IP-One Response (AID 944); also: nearly all actives have a fitted effect of over 75% in size; also: potency is read from the fitted curve at half-maximal effect
# How it was run: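 CHO cells stably expressing rat M1, pretreated 10 min with compound, then stimulated 30 min with carbachol at EC80 (200 nM) in LiCl-containing buffer pH 7.4; IP1 accumulation read by HTRF competition (665/620 nm).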
compound,measurement,setting,value
CCOC(=O)c1cnc2c(cnn2CC)c1NN=C(C)C,Potency,[1],inactive
same,Potency,[2],inactive
same,outcome,[3],inactive
CN1CCN(CC(=O)N2c3ccccc3C(=O)Nc3cccnc32)CC1,outcome,[4],inactive
same,outcome,[3],inactive
Cc1nc2c([nH]1)c(=O)n(C)c(=O)n2Cc1ccco1,Potency,[5],inactive
same,Potency,[2],inactive
same,outcome,[3],inactive
Cc1nc2sccn2c(=O)c1CCN1CCC(=C(c2ccc(F)cc2)c2ccc(F)cc2)CC1,Potency,[1],3.16 µM (active)
same,Potency,[5],15.8 µM (active)
same,Potency,[2],inactive
same,outcome,[3],inactive
O=C(O)CN(CCN(CC(=O)O)CC(=O)O)CCN(CC(=O)O)CC(=O)O,Potency,[1],inactive
same,Potency,[5],inactive
same,Potency,[2],inactive
same,outcome,[3],inactive
C[N+](C)(C)CCCCCCCCCC[N+](C)(C)C,outcome,[3],inactive
COc1cc2c(cc1OC)-c1cc(=Nc3c(C)cc(C)cc3C)n(C)c(=O)n1CC2,Potency,[2],inactive
same,outcome,[3],inactive
C(=C\c1ccccc1)/CN1CCN(C(c2ccccc2)c2ccccc2)CC1,outcome,[3],inactive
CN(C(=O)CCCOc1ccc2[nH]c(=O)ccc2c1)C1CCCCC1,outcome,[3],inactive
CC1=C(C)C(=O)C(CCCCC#CCCCC#CCO)=C(C)C1=O,Potency,[1],inactive
same,Potency,[2],inactive
same,outcome,[3],inactive
CC[N+](C)(C)c1cccc(O)c1,outcome,[4],inactive
same,outcome,[3],inactive
CCCOc1ccccc1-c1nc2n[nH]nc2c(=O)[nH]1,outcome,[4],inactive
same,outcome,[3],inactive
CC(=O)Oc1cc(C(C)C)c(OCCN(C)C)cc1C,Potency,[5],12.6 µM (active)
same,Potency,[2],inactive
same,outcome,[3],inactive
C[C@H](CS)C(=O)N1CCC[C@H]1C(=O)O,outcome,[3],inactive
Cc1ccc(=O)n(-c2ccccc2)c1,Potency,[1],inactive
same,Potency,[5],inactive
same,outcome,[3],inactive
O=C(CCCN1CCC(O)(c2cccc(C(F)(F)F)c2)CC1)c1ccc(F)cc1,outcome,[3],inactive
C[C@]12CCC(=O)C=C1CC[C@@H]1[C@@H]2C(=O)C[C@@]2(C)[C@H]1CC[C@]2(O)C(=O)CO,outcome,[3],inactive
O=C(CCNNC(=O)c1ccncc1)NCc1ccccc1,Potency,[1],inactive
same,Potency,[5],inactive
same,outcome,[3],inactive
C[N+](C)(C)CCOC(N)=O,outcome,[4],inactive
same,outcome,[3],inactive
CCC(=O)c1ccc2c(c1)N(CCCN(C)C)c1ccccc1S2,Potency,[1],0.398 µM (active)
same,Potency,[5],1.41 µM (active)
same,Potency,[2],inactive
same,outcome,[3],inactive
N[C@@H](COP(=O)(O)O)C(=O)O,Potency,[1],inactive
same,Potency,[5],inactive
same,outcome,[3],inactive
CN(C)CCN(Cc1cccs1)c1ccccn1,outcome,[4],inactive
same,outcome,[3],inactive
NC(N)=NC(=O)Cc1c(Cl)cccc1Cl,Potency,[5],inactive
same,Potency,[2],inactive
same,outcome,[3],inactive
CN(C)CCCN1c2ccccc2Sc2ccccc21,outcome,[4],inactive
same,Potency,[2],inactive
same,outcome,[3],inactive
COC(=O)[C@@H](N)Cc1ccc(O)c(O)c1,Potency,[1],inactive
same,outcome,[3],inactive
CN(C)CC/C=C1\c2ccccc2COc2ccccc21,outcome,[3],inactive
c1cc(CN2CCCCC2)cc(OCCCNc2nc3ccccc3s2)c1,Potency,[1],8.91 µM (active)
same,Potency,[5],14.1 µM (active)
same,outcome,[3],inactive
